# Screening results deposited in PubChem BioAssay by National Center for Advancing Translational Sciences (NCATS).
# SARS PLpro yeast: inhibitors of SARS-CoV papain-like protease in yeast; S. cerevisiae expressing SARS-CoV PLpro, growth rescue; Potency, µM (series often up to 32.9 µM), for the others: at the top dose activity, positive = growth rescue, hits mostly activators; 330,000 tested, 0.19% active; also: potency is read from the fitted curve at half-maximal effect; 0% is about no effect; nearly all actives have a fitted effect of over 55% in size
# CHX counter: counter-screen for Shiga toxin inhibitors: cycloheximide protein synthesis inhibition. 300,000 tested, 12% active. cell reporter, cycloheximide protein synthesis inhibition counterscreen. AID 2314. max response, %; in the data active = max response mostly above about 13%, no sharp cut-off; inactive = mostly below about 14%; also: read at 38.3 µM for the half of the compounds with a filed dose; 0% is about no effect
# NS1 function inh: inhibitors of influenza NS1 protein function | Potency, µM (titrated, usually from 46.1 µM), for the others: at the top dose activity, positive = more growth | 270,000 tested, 0.4% active; also: potency is read from the fitted curve at half-maximal effect; actives are rising curves; nearly all actives have a fitted effect of over 50% in size
#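 Compounds were scored for reversing the slow growth caused by influenza A NS1 in S. cerevisiae, measured by optical density at 600 nm. Assay medium contained 2% galactose at pH 6.0; NS1-free yeast of the same strain were the positive control.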
# Shiga inhibitor: inhibitors of Shiga toxin in Vero cells; Vero cells, Shiga toxin protein synthesis inhibition reporter; inhibition, % at 38.7 µM; 290,000 tested, 9.2% active; in the data active = inhibition mostly above about 28%, no sharp cut-off; inactive = mostly below about 43%; also: 0% is about no effect
# Starred values were filed as active, the others as inactive; ? = inconclusive; nt = no result shown; + = active, no number; [ ] = another dose, or the depositor's remark. Only some compounds are listed: those with a hit (about 12% of all), similar ones and a draw of the others. Unless noted, calls follow the shape of the full dose curve.
SMILES,SARS PLpro yeast,CHX counter,NS1 function inh,Shiga inhibitor
C=CCSc1nnc2c(n1)OC(c1ccco1)Nc1ccccc1-2 (stereo not given),-3%,40*,-7%,+
CCCNc1nc(N)nc(-c2cc(Cl)ccc2OC)n1,?,8,6%,-7
Cc1ccc(Cn2cnc3ccccc32)cc1,?,7,-46%,18
O=c1c(Cl)c(NCCO)cnn1-c1cccc(Cl)c1,0%,23*,nt,51*
O=[N+]([O-])c1cccc(NC(=S)N2CCN(c3ccccn3)CC2)c1,6%,10,-15%,2
COc1cc(OC)c(OC)cc1/C=C1\CCC/C(=C\c2cc(OC)c(OC)cc2OC)C1=O,-2%,-4,11%,3
O=C(O)CSC(=S)N1CCCC1,1%,-1,1%,4
COc1ccccc1S(=O)(=O)NCc1ccc(C(=O)NC2CCC(O)CC2)cc1 (stereo not given),-3%,nt,nt,nt
O=C(Cc1ccccc1)c1nc2ccccc2s1,-23%,74*,11%,131*
COc1ccc(/C=C2\CC/C(=C\c3ccc(OC)cc3OC)C2=O)c(OC)c1,-4%,26*,nt,60*
CN(C)CCn1c(NC(=O)c2ccc(Cl)cc2)nc2ccccc21,8%,38*,1%,89*
COc1ccc(C(=O)N/N=C/C(=O)c2ccccc2)cc1,-10%,43*,-12%,49*
COc1ccc(Cn2ncc3c4sc(C)cc4n(C)c3c2=O)cc1,nt,-2,nt,20
O=C(NCCCn1ccnc1)c1cc(-c2cccs2)on1,1%,46*,13%,154*
Cc1cccc(C(=O)OCC(=O)c2csc(N3CCCCC3)n2)c1[N+](=O)[O-],-1%,nt,nt,nt
Fc1ccc(OCc2nc(-c3ccc(Br)o3)no2)c(F)c1,-10%,18*,-31%,62*
O=C(Nc1ccccn1)C1CCN(S(=O)(=O)c2cccs2)CC1,7%,-5,-1%,-9
O=C(NN/C(=N/S(=O)(=O)c1ccc(Cl)cc1)c1ccccc1)c1ccc(O)cc1,-38%,67*,-25%,56*
Oc1ccc(Oc2ccc(Oc3ccc(O)cc3)cc2)cc1,-10%,17*,-76%,nt
CN(C)c1ccc(/C=C/c2nc3ccccc3c(=O)[nH]2)cc1,-2%,34*,-3%,39*
COCCNC(=O)c1cc(-c2ccc(OC)c(OC)c2)on1,-5%,20*,-8%,18
O=C(Nc1ccc(Br)cn1)c1ccc(COc2c(F)c(F)cc(F)c2F)o1,-3%,nt,nt,nt
Cc1ccc(Nc2ccc(NCc3ccccc3)nn2)cc1C,10%,33*,-21%,68*
O=C1N/C(=C/c2ccc(N3CCCC3)cc2)C(=O)N1c1ccccc1,3%,17*,20%,49*
O=C(COC(=O)C1CC1)NCc1ccccc1,3%,nt,nt,nt
SMILES,SARS PLpro yeast,CHX counter,NS1 function inh,Shiga inhibitor
Nn1cnnc1N/N=C/c1ccccc1C(F)(F)F,-1%,5,-3%,4
O=C(NN=C1CCCC1)C(=O)Nc1cccc(C(F)(F)F)c1,-1%,-1,-2%,-2
Cc1ccccc1CC1(CO)CCCN(C(=O)CCC(=O)c2ccccc2)C1 (stereo not given),5%,1,-6%,19
Cc1ccnc(SCC(=O)c2cc3ccccc3o2)n1,6%,13*,nt,25
c1ccc(CCNc2ccccn2)nc1,nt,nt,0%,nt
Cc1cccc(/N=C/c2sc3ccccc3c2O)n1,-2%,44*,-5%,39*
NC(=O)c1nsc(C(=O)N(Cc2ccco2)C(C(=O)NCC2CCCO2)c2ccc(F)cc2)c1N (stereo not given),9%,-7,-3%,-7
COc1ccc(C(=O)CNc2ccc(C)cc2C)cc1,-3%,25*,-11%,29
Oc1ccccc1N1CCN(Cc2ncc(-c3ccccc3)o2)CC1,-2%,8,-3%,43
COCc1nc2ccccc2n1CCCOc1ccccc1,-11%,-1,-22%,-6
CC(C)CCNC1c2ccccc2C(=O)N1Cc1ccccc1 (stereo not given),0%,-1,-14%,-8
Cc1ccc(NC(=O)c2ccc(F)cc2)cc1S(=O)(=O)N1CCCCCC1,1%,-2,nt,4
Cc1ccc(NC(=O)c2nc(S(=O)(=O)Cc3ccccc3)ncc2Cl)cc1,-18%,12,-101%,23
O=C(COC(=O)c1cc(S(=O)(=O)N2CCOCC2)ccc1O)Nc1cc(S(=O)(=O)N2CCCC2)ccc1Cl,0%,1,2%,38
COc1ccccc1NCC(=O)c1ccc(C)c(C)c1,0%,16*,-3%,nt
O=C(NCc1ccccc1Cl)C(=O)NCC1OCCCN1S(=O)(=O)c1cccs1 (stereo not given),0%,3,0%,1
c1cncc(CSc2ccc(-c3cccs3)nn2)c1,-13%,26*,nt,44*
COCCNC(=O)COC(=O)/C=C/c1cnc2ccccc2n1,-8%,29,-11%,19
CC(/C=C/c1ccco1)=N/NC(=O)Cc1cccs1,?,14*,18%,-30
O=C(O)c1cccc2c1C(=O)c1ccccc1-2,0%,-2,-36%,6
CCc1cccc(CC)c1-n1c(SCC(=O)N2CCc3ccccc32)nc(O)cc1=O,0%,nt,nt,nt
Cc1ccc(NC(=O)C2C3/C=C\CCCCC32)cc1C (stereo not given),11%,37*,8%,130
CCCCN1C(=O)C(=O)N(CC(=O)NC2CCCc3ccccc32)C1=O (stereo not given),2%,7,4%,26
CS(=O)(=O)c1ccc(C(=O)Nc2cc(S(C)(=O)=O)ccc2Cl)cc1,-6%,0,-3%,-23
COc1cccc(CC2(CO)CCCN(C/C=C/c3ccccc3OC)C2)c1 (stereo not given),0%,-5,3%,-2
SMILES,SARS PLpro yeast,CHX counter,NS1 function inh,Shiga inhibitor
CC(C)OC(=O)c1cccc2c1C(=O)c1ccccc1-2,-2%,38*,-8%,74*
COc1ccc2oc(=O)c(C(=O)Nc3cccc(C(C)=O)c3)cc2c1,0%,3,17%,nt
Cc1ccc(NC(=O)COC(=O)C2CC2(Cl)Cl)cc1C (stereo not given),0%,31*,nt,60
COc1cc(SC)ccc1C(=O)N1CCN(Cc2ccc3c(c2)OCO3)CC1,10%,-3,3%,-7
Cc1ccc(NC(=O)COc2ccc(/C(N)=N/O)cc2)cc1C,?,5,-8%,84*
CC(=O)c1sc(NC(=O)CCS(=O)(=O)c2ccccc2)nc1C,-7%,57*,4%,58*
C=CCc1cccc(CNc2nc3ccccc3n2C)c1O,1%,12,-16%,41
COC(=O)c1sccc1N/N=C/c1ccc(OC)c(OC)c1OC,-6%,47*,-8%,39*
CN(C(=O)c1ccc(Br)o1)C1CCCCC1,0%,33*,-5%,67*
O=C(COC(=O)c1ccccc1Br)Nc1ccccc1F,-3%,55*,-1%,57*
O=C(O[C@@H]1OC2COC(=O)c3cc(O)c(O)c(O)c3-c3c(cc(O)c(O)c3O)C(=O)O[C@@H]([C@H]1O)[C@@H]2O)c1cc(O)c(O)c(O)c1,13µM*,-2,16%,-12
COc1ccc(OC)c(N/C(C)=C/C(=O)c2ccncc2)c1,-10%,-3,-21%,-11
CCOc1ccc(OCc2ccc(C(=O)NN)o2)cc1,1%,30*,8%,54*
CCN(CC)C(=O)COc1ccc2oc(-c3ccco3)cc(=O)c2c1,-2%,19*,-3%,31
